The values below come from PubChem BioAssay (NCATS).

A number with no mark means an inactive call. Records with an inconclusive call do not appear. A call without a number means that no potency is given here. Active and inactive are the calls of the source. The call rests on the fitted dose curve; in most records, active means well fitted curve in the direction sought with a large enough effect; inconclusive means small, poorly fitted or top-dose-only effect, or another doubt; inactive means no such curve, though single readings can be large; an effect the other way counts as inactive or inconclusive. Where a SMILES comes first, the peptide text is derived from it. The star is where a group is joined. AFC = O=c1cc(C(F)(F)F)c2ccc(N*)cc2o1

System in one test: not listed separately
Briefly: Primary fluorescence-based thiol-reactive (MSTI) qHTS assay for identification of artifact compounds. (AID 1845221).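 Further: thiol-reactive compounds lower the probe fluorescence signal; nearly all actives have a fitted effect of over 65% in size.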 Conditions: MSTI thiol-reactivity probe, 1 h; series mostly up to 53.8 µM. The method in brief:
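A multi-concentration qHTS design tested compounds against 4 uM MSTI, pH 7.4 phosphate-buffered saline. Plates were protected from light for 1 h at room temperature before imaging fluorescence.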
On the technique in general: qHTS replaces the single test concentration by a dilution series.
With `CNC(=O)O[C@H]1COc2ccc(N3CCN(C4COC4)CC3)cc2[C@@H]1NC(=O)c1ccc(F)cc1`, the Potency entry is “inactive”.

Regarding `CCC(CCO[C@@H]1O[C@H](CO[C@H]2OC[C@](O)(CO)[C@H]2O)[C@@H](O)[C@H](O)[C@H]1O)C(C)(C)O` (stereo partly drawn), the Potency entry was “inactive”.

Consider `C/C=C(\C)C(=O)O[C@@H]1CC2[C@@H](CC=C3C[C@@H](O[C@H]4C[C@H](OC)[C@H](O[C@H]5C[C@H](OC)[C@H](O[C@H]6C[C@H](OC)[C@H](O[C@H]7C[C@@H](OC)[C@H](O[C@@H]8O[C@H](CO)[C@@H](O)[C@H](O)[C@H]8O)[C@@H](C)O7)[C@@H](C)O6)[C@@H](C)O5)[C@@H](C)O4)CC[C@@]32C)[C@@]2(O)CC[C@H](C(C)=O)[C@@]12C` (stereo partly drawn), for which the activity change, negative = thiol reactive is 10.3% [at 11.5 µM].

With `O=C(/C=C/c1ccccc1)OCC1=CC[C@@H]2C(C(=O)O)=CO[C@@H](O[C@@H]3O[C@H](CO)[C@@H](O)[C@H](O)[C@H]3O)[C@H]12`, the Potency result is “inactive”.

In the case of `COC1C=C([C@@H]2CC=C3[C@@]4(C)C(CC[C@]32C)[C@@]2(C)C=CC(=O)C(C)(C)C2C[C@H]4OC(C)=O)C(=O)O1` (stereo partly drawn), the Potency entry was “inactive”.

For the compound `O=C(c1ccc(C#Cc2cccc(F)c2)cn1)N1CC2CC2C1` (stereo not drawn), the Potency result was “inactive”.

As to `C[C@@H]1CC[C@]2(C)C(C[C@@H](O)[C@H](O)[C@]23CO3)[C@@]1(C)CCc1ccoc1` (stereo partly drawn), the Potency result is “inactive”.

`COC1CC(=O)CCC(C)OC(=O)CC1O` (stereo not drawn): the Potency entry was “inactive”.

A further test has as its system Nanoluciferase (engineered Oplophorus gracilirostris luciferase). The test is described as follows: Primary Nanoluciferase (NLuc) qHTS assay for identification of artifact compounds. (AID 1845222). Conditions: NLuc-conditioned medium, Nano-Glo luminescence, 5 min; series mostly up to 54.1 µM. The method in brief: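 Diluted conditioned medium from NLuc-expressing S16 cells treated with compounds for 15 min at room temperature, then Nano-Glo substrate added; luminescence read after 5 min. Percent inhibition versus no-enzyme and DMSO controls fitted to 4-parameter Hill equation.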
Take `NC(=O)c1cccc(-c2cc(O)cc(OC(=O)NC3CCCCC3)c2)c1`: the Potency entry is “inactive”.

For `COC(=O)[C@H](CC1C=NC=N1)NCC12CC3CC(CC(C3)C1)C2` (stereo partly drawn), the Potency result is “inactive”.

Regarding `CC(C)C1=CCC(C)(O)C(OC2OC(CO)C(O)C(O)C2O)C1` (stereo not drawn), the Potency entry was “inactive”.

Consider `COc1cc(/C=C/C(=O)OC2CC(OC(C)=O)C(OC(C)=O)C3C2CCC2C(=O)OC(c4ccoc4)CC23C)ccc1O[C@@H]1O[C@H](CO)[C@@H](O)[C@H](O)[C@H]1O` (stereo partly drawn), for which the Potency entry was “inactive”.

For the compound `C=C1CCC2C(C)(C)C(O)CCC2(C)C1CCC(C)CCOC(=O)CCC(=O)O` (stereo not drawn), the Potency entry is “inactive”.

Regarding `O=C(CCO[C@@H]1O[C@H](CO)[C@@H](O)[C@H](O)[C@H]1O)c1ccc(O)cc1`, the Potency result was “inactive”.

In the case of `COc1cc(C2OCC3C(c4ccc(OC5OC(CO)C(O)C(O)C5O)c(OC)c4)OCC23)ccc1O` (stereo not drawn), the Potency result is “inactive”.

For `C=C1CC[C@H]2[C@@H](/C=C(\C)C(=O)[C@@]3(OC(C)=O)C[C@H](C)[C@H](OC(C)=O)[C@@H]3[C@H]1OC(C)=O)C2(C)C`, the Potency result was “inactive”.

For `CC(C)(O)/C=C1/C(=O)C(C)(C)C(=O)C(C)(C)C1(O)O[C@@H]1O[C@H](COC(=O)c2cc(O)c(O)c(O)c2)[C@@H](O)[C@H](O)[C@H]1O` (stereo partly drawn), the Potency entry was “inactive”.

In the case of `C=C1C(=O)OC2/C=C(\C)CC/C=C(\C(=O)O)CC/C=C(\C)CCC12` (stereo not drawn), the Potency result was “inactive”.

Take `CC1CCC2(C(=O)OC3OC(COC4OC(CO)C(O)C(O)C4O)C(O)C(O)C3O)CCC3(C)C(=CCC4C5(C)CCC(O)C(C)(C(=O)O)C5CCC43C)C2C1(C)O` (stereo not drawn): the activity, negative = inhibition was 3.18% [at 11.6 µM].

With `CO[C@@H]1COCC[C@@H]1N[C@@H]1CC[C@@](C(=O)N2CCc3ncc(C(F)(F)F)cc3C2)(C(C)C)C1`, the Potency entry is “inactive”.

For the compound `CC[C@H]1OC(=O)C[C@@H](O)[C@H](C)[C@@H](O[C@@H]2O[C@H](C)[C@@H](O)[C@H](N(C)C)[C@H]2O)[C@@H](CCN2C[C@H](C)C[C@H](C)C2)C[C@@H](C)C(=O)/C=C/C(C)=C/[C@@H]1CO[C@@H]1O[C@H](C)[C@@H](O)[C@@H](OC)[C@H]1OC`, the Potency entry is “inactive”.

In the case of `CC(C)(C)c1cc(CN2CCN(CC(O)c3ccc(Cl)cc3)CC2)cc(C(C)(C)C)c1O` (stereo not drawn), the Potency entry was “inactive”.

As to `COCC(=O)N1CCc2cc(-c3csc(NC(=O)c4cc(OC)cc(OC)c4)n3)ccc21`, the Potency result is “inactive”.

With `CC1(C)CC2C3=CCC4C5(C)CCC(OC6OC(C(=O)O)C(O)C(O)C6OC6OC(CO)C(O)C(O)C6OC6OC(CO)C(O)C(O)C6O)C(C)(CO)C5CCC4(C)C3(C)CCC2(C)C(OC2OCC(O)C(OC3OC(CO)C(O)C(O)C3O)C2O)C1O` (stereo not drawn), the activity, negative = inhibition is 2.9% [at 11.6 µM].

`Cc1onc(-c2ccccc2)c1C(=O)N[C@@H]1C(=O)N2[C@@H]1SC(C)(C)[C@@H]2C(=O)O`: the Potency entry is “inactive”.

Take `Cc1cccc(-c2[nH]c(CNc3ccccc3F)nc2-c2ccc3ncnn3c2)n1`: the Potency entry is “inactive”.

`O=C(O)c1n[nH]c2c1C[C@H]1C[C@@H]21`: the Potency result was “inactive”.

Consider `COC1CC(=O)C23C(=O)NC(CC(C)C)C2C(C)C(C)=CC3/C=C(\C)CCC1O` (stereo not drawn), for which the Potency entry was “inactive”.

For the compound `CC1=CC(=O)C2C(C)(C)CCCC2(C)C12CCC1(COC(=O)C1)O2` (stereo not drawn), the Potency result is “inactive”.

In the case of `Cc1c(CN(C)C(=O)/C=C/c2cnc3c(c2)CCC(=O)N3)oc2ccccc12`, the Potency result is “inactive”.

Turning to `O=C1NC(Cc2ccc(O)cc2)C(=O)N2CCCC12` (stereo not drawn), the Potency result was “inactive”.

Turning to `OC1COC(OCC2OC(OCCc3ccccc3)C(O)C(O)C2O)C(O)C1O` (stereo not drawn), the Potency entry is “inactive”.

As for `CC(=O)N[C@@H](CC(C)C)C(=O)N[C@@H](CCC(=O)O)C(=O)N[C@@H](CCC(=O)O)C(=O)N[C@@H](CC(=O)O)C(=O)Nc1ccc2c(C(F)(F)F)cc(=O)oc2c1` (Ac-LEED-{AFC}), the Potency entry is “inactive”.

Consider `C=CC(C)(C)C1(CC2NC(=O)C3CCCN3C2=O)C(=O)Nc2cc3c(cc21)C=CC(C)(C)O3` (stereo not drawn), for which the Potency result was “inactive”.

On to `CCC(=O)N[C@@H]1Cc2ccccc2[C@H](c2ccccc2)C1`, for which the Potency result was “inactive”.

In the case of `CC(C)(O)CNc1nc(Nc2ccnc(C(F)(F)F)c2)nc(-c2cccc(C(F)(F)F)n2)n1`, the Potency entry was “inactive”.

For `NC(=O)[C@H]1CCCCc2c1[nH]c1ccc(Cl)cc21`, the Potency entry was “inactive”.

As to `C=CC1(C)C=C2C(=O)CC3C(C)(C)CCCC3(C(=O)O)C2(O)CC1` (stereo not drawn), the Potency entry is “inactive”.

With `CC1(CO)CC2C(O)C(=O)C3(CO)CC3(C)C2C1` (stereo not drawn), the Potency entry is “inactive”.

Turning to `CCC[C@@H]1C[C@@H](C(=O)N[C@@H]([C@H]2O[C@H](SC)[C@H](OP(=O)(O)O)[C@@H](O)[C@H]2O)[C@H](C)Cl)N(C)C1`, the Potency entry was “inactive”.

With `CNC(=O)O[C@H]1COc2ccc(N3CCN(C4COC4)CC3)cc2[C@@H]1NC(=O)c1ccc(F)cc1`, the Potency result was “inactive”.

For the compound `CCC(CCO[C@@H]1O[C@H](CO[C@H]2OC[C@](O)(CO)[C@H]2O)[C@@H](O)[C@H](O)[C@H]1O)C(C)(C)O` (stereo partly drawn), the Potency entry is “inactive”.

As for `C/C=C(\C)C(=O)O[C@@H]1CC2[C@@H](CC=C3C[C@@H](O[C@H]4C[C@H](OC)[C@H](O[C@H]5C[C@H](OC)[C@H](O[C@H]6C[C@H](OC)[C@H](O[C@H]7C[C@@H](OC)[C@H](O[C@@H]8O[C@H](CO)[C@@H](O)[C@H](O)[C@H]8O)[C@@H](C)O7)[C@@H](C)O6)[C@@H](C)O5)[C@@H](C)O4)CC[C@@]32C)[C@@]2(O)CC[C@H](C(C)=O)[C@@]12C` (stereo partly drawn), the activity, negative = inhibition was 4.8% [at 11.6 µM].

`O=C(/C=C/c1ccccc1)OCC1=CC[C@@H]2C(C(=O)O)=CO[C@@H](O[C@@H]3O[C@H](CO)[C@@H](O)[C@H](O)[C@H]3O)[C@H]12`: the Potency result was “inactive”.

As to `COC1C=C([C@@H]2CC=C3[C@@]4(C)C(CC[C@]32C)[C@@]2(C)C=CC(=O)C(C)(C)C2C[C@H]4OC(C)=O)C(=O)O1` (stereo partly drawn), the Potency entry is “inactive”.

Regarding `O=C(c1ccc(C#Cc2cccc(F)c2)cn1)N1CC2CC2C1` (stereo not drawn), the Potency entry was “inactive”.

Consider `C[C@@H]1CC[C@]2(C)C(C[C@@H](O)[C@H](O)[C@]23CO3)[C@@]1(C)CCc1ccoc1` (stereo partly drawn), for which the Potency result is “inactive”.

Turning to `COC1CC(=O)CCC(C)OC(=O)CC1O` (stereo not drawn), the Potency entry is “inactive”.
